From PubChem BioAssay (NCATS)
Records with an inconclusive call do not appear. Where a call stands in place of a potency, no number is given. Active and inactive are the calls of the source. Calls come from the whole dose curve; as a rule, active = well fitted inhibition curve with a large enough effect; inconclusive = small, poorly fitted or top-dose-only effect; inactive = flat fitted curve, though single readings scatter.

Legend:
Experiment in all cases: qHTS profiling for inhibitors of Plasmodium falciparum proliferation (AID 504749); note: nearly all actives have a fitted effect of over 60% in size
Conditions in all cases: P. falciparum in erythrocytes, SYBR Green DNA, 72 h; series mostly up to 28.7 µM
AA1029 = test system: AA1029
How it was run: (§1)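 Readout was DNA-dye fluorescence from lysed cultures, ex 485/em 535 nm. Parasitized red cells had grown 72 h with compound; data scaled between 0.29 uM artemisinin and DMSO wells and corrected using vehicle-only plates.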

AS120 = test system: AS120
How it was run: as §1

ATS189 = test system: ATS189
How it was run: as §1

ATS95 = test system: ATS95
How it was run: as §1

C2A = test system: C2A
How it was run: as §1

CP185 = test system: CP185
How it was run: as §1

CP191 = test system: CP191
How it was run: as §1

CP192 = test system: CP192
How it was run: as §1

CP194 = test system: CP194
How it was run: as §1

CP201 = test system: CP201
How it was run: as §1

CP203 = test system: CP203
How it was run: as §1

CP211 = test system: CP211
How it was run: as §1

CP215 = test system: CP215
How it was run: as §1

CP217 = test system: CP217
How it was run: as §1

CP237 = test system: CP237
How it was run: as §1

CP238 = test system: CP238
How it was run: as §1

CP247 = test system: CP247
How it was run: as §1

CP250 = test system: CP250
How it was run: as §1

CP252 = test system: CP252
How it was run: as §1

CP256 = test system: CP256
How it was run: as §1
Potency is the fitted concentration of half-maximal effect.

COC(F)(F)C(Cl)Cl
Potency (AA1029): inactive
Potency (AS120): inactive
Potency (ATS189): inactive
Potency (ATS95): inactive
Potency (C2A): inactive
Potency (CP185): inactive
Potency (CP191): inactive
Potency (CP192): inactive
Potency (CP194): inactive
Potency (CP201): inactive
Potency (CP203): inactive
Potency (CP211): inactive
Potency (CP215): inactive
Potency (CP217): inactive
Potency (CP237): inactive
Potency (CP238): inactive
Potency (CP247): inactive
Potency (CP250): inactive
Potency (CP252): inactive
Potency (CP256): inactive

CO[C@H]1C[C@@H]2CC[C@@H](C)[C@@](O)(O2)C(=O)C(=O)N2CCCC[C@H]2C(=O)O[C@H]([C@H](C)C[C@@H]2CC[C@@H](OCCO)[C@H](OC)C2)CC(=O)[C@H](C)/C=C(\C)[C@@H](O)[C@@H](OC)C(=O)[C@H](C)C[C@H](C)/C=C/C=C/C=C/1C
Potency (AA1029): 1410 nM (active)
Potency (AS120): 1120 nM (active)
Potency (ATS189): 1260 nM (active)
Potency (ATS95): 2000 nM (active)
Potency (C2A): 3160 nM (active)
Potency (CP185): 3160 nM (active)
Potency (CP191): 1120 nM (active)
Potency (CP192): 4780 nM (active)
Potency (CP194): 1690 nM (active)
Potency (CP201): 6010 nM (active)
Potency (CP211): 4260 nM (active)
Potency (CP215): 1690 nM (active)
Potency (CP217): 1000 nM (active)
Potency (CP237): 2000 nM (active)
Potency (CP238): 2820 nM (active)
Potency (CP247): 1260 nM (active)
Potency (CP250): 3160 nM (active)
Potency (CP252): 1260 nM (active)
Potency (CP256): 3550 nM (active)

CC(C(=O)O)c1ccc(N2Cc3ccccc3C2=O)cc1 (configuration not stated)
Potency (AA1029): inactive
Potency (AS120): inactive
Potency (ATS189): inactive
Potency (ATS95): inactive
Potency (C2A): inactive
Potency (CP185): inactive
Potency (CP191): inactive
Potency (CP192): inactive
Potency (CP194): inactive
Potency (CP201): inactive
Potency (CP203): inactive
Potency (CP211): inactive
Potency (CP215): inactive
Potency (CP217): inactive
Potency (CP237): inactive
Potency (CP238): inactive
Potency (CP247): inactive
Potency (CP250): inactive
Potency (CP252): inactive
Potency (CP256): inactive

C[C@]12O[C@H](C[C@]1(O)CO)n1c3ccccc3c3c4c(c5c6ccccc6n2c5c31)CNC4=O
Potency (AA1029): 316 nM (active)
Potency (AS120): 251 nM (active)
Potency (ATS189): 316 nM (active)
Potency (ATS95): 355 nM (active)
Potency (C2A): 316 nM (active)
Potency (CP185): 316 nM (active)
Potency (CP191): 282 nM (active)
Potency (CP192): 379 nM (active)
Potency (CP194): 379 nM (active)
Potency (CP201): 536 nM (active)
Potency (CP211): 426 nM (active)
Potency (CP215): 426 nM (active)
Potency (CP217): 316 nM (active)
Potency (CP237): 224 nM (active)
Potency (CP238): 282 nM (active)
Potency (CP247): 224 nM (active)
Potency (CP250): 251 nM (active)
Potency (CP252): 316 nM (active)
Potency (CP256): 398 nM (active)

CC(NNC(=O)c1ccccc1)c1ccccc1 (configuration not stated)
Potency (AA1029): inactive
Potency (AS120): inactive
Potency (ATS189): inactive
Potency (ATS95): inactive
Potency (C2A): inactive
Potency (CP185): inactive
Potency (CP191): inactive
Potency (CP192): inactive
Potency (CP194): inactive
Potency (CP201): inactive
Potency (CP211): inactive
Potency (CP215): inactive
Potency (CP217): inactive
Potency (CP237): inactive
Potency (CP238): inactive
Potency (CP247): inactive
Potency (CP250): inactive
Potency (CP252): inactive
Potency (CP256): inactive

Cc1ccccc1
Potency (AA1029): inactive
Potency (AS120): inactive
Potency (ATS189): inactive
Potency (ATS95): inactive
Potency (C2A): inactive
Potency (CP185): inactive
Potency (CP191): inactive
Potency (CP192): inactive
Potency (CP194): inactive
Potency (CP201): inactive
Potency (CP203): inactive
Potency (CP211): inactive
Potency (CP215): inactive
Potency (CP217): inactive
Potency (CP237): inactive
Potency (CP238): inactive
Potency (CP247): inactive
Potency (CP250): inactive
Potency (CP252): inactive
Potency (CP256): inactive

CCNC(=O)[C@@H]1CCCN1C(=O)[C@H](CCCN=C(N)N)NC(=O)[C@H](CC(C)C)NC(=O)[C@@H](Cc1c[nH]c2ccccc12)NC(=O)[C@H](Cc1ccc(O)cc1)NC(=O)[C@H](CO)NC(=O)[C@H](Cc1c[nH]c2ccccc12)NC(=O)[C@H](Cc1cnc[nH]1)NC(=O)[C@@H]1CCC(=O)N1
Potency (AA1029): 3160 nM (active)
Potency (AS120): 4470 nM (active)
Potency (ATS189): 8910 nM (active)
Potency (ATS95): 4470 nM (active)
Potency (C2A): 7080 nM (active)
Potency (CP185): 11200 nM (active)
Potency (CP191): 7940 nM (active)
Potency (CP192): 9530 nM (active)
Potency (CP194): 7570 nM (active)
Potency (CP201): 15100 nM (active)
Potency (CP203): 6750 nM (active)
Potency (CP211): 6750 nM (active)
Potency (CP215): 13500 nM (active)
Potency (CP217): 7080 nM (active)
Potency (CP237): 3550 nM (active)
Potency (CP238): 7080 nM (active)
Potency (CP247): 7080 nM (active)
Potency (CP250): 8910 nM (active)
Potency (CP252): 11200 nM (active)
Potency (CP256): 12600 nM (active)

CCC(=O)NCCC1CCc2ccc3c(c21)CCO3 (configuration not stated)
Potency (AA1029): inactive
Potency (AS120): inactive
Potency (ATS189): inactive
Potency (ATS95): inactive
Potency (C2A): inactive
Potency (CP185): inactive
Potency (CP191): inactive
Potency (CP192): inactive
Potency (CP194): inactive
Potency (CP201): inactive
Potency (CP203): inactive
Potency (CP211): inactive
Potency (CP215): inactive
Potency (CP217): inactive
Potency (CP237): inactive
Potency (CP238): inactive
Potency (CP247): inactive
Potency (CP250): inactive
Potency (CP252): inactive
Potency (CP256): inactive

CO[C@H](C(=O)[C@@H](O)[C@@H](C)O)C1Cc2cc3cc(O[C@H]4C[C@@H](O[C@H]5C[C@@H](O)[C@H](O)[C@@H](C)O5)[C@@H](O)[C@@H](C)O4)c(C)c(O)c3c(O)c2C(=O)[C@H]1O[C@H]1C[C@@H](O[C@H]2C[C@@H](O[C@H]3C[C@](C)(O)[C@H](O)[C@@H](C)O3)[C@H](O)[C@@H](C)O2)[C@H](O)[C@@H](C)O1 (some centres not stated)
Potency (AA1029): 112 nM (active)
Potency (AS120): 141 nM (active)
Potency (ATS189): 158 nM (active)
Potency (ATS95): 126 nM (active)
Potency (C2A): 224 nM (active)
Potency (CP185): 199 nM (active)
Potency (CP191): 178 nM (active)
Potency (CP192): 2130 nM (active)
Potency (CP194): 2690 nM (active)
Potency (CP201): 2130 nM (active)
Potency (CP203): 2690 nM (active)
Potency (CP211): 2130 nM (active)
Potency (CP215): 1690 nM (active)
Potency (CP217): 224 nM (active)
Potency (CP237): 112 nM (active)
Potency (CP238): 178 nM (active)
Potency (CP247): 355 nM (active)
Potency (CP250): 199 nM (active)
Potency (CP252): 178 nM (active)
Potency (CP256): 251 nM (active)

CCCCCCCCCCCCCC[n+]1ccc(C)cc1
Potency (AA1029): 3980 nM (active)
Potency (AS120): 3550 nM (active)
Potency (ATS189): 5620 nM (active)
Potency (ATS95): 2820 nM (active)
Potency (C2A): 3160 nM (active)
Potency (CP185): 5010 nM (active)
Potency (CP191): 2820 nM (active)
Potency (CP192): 4780 nM (active)
Potency (CP194): 4260 nM (active)
Potency (CP201): 4780 nM (active)
Potency (CP203): 3790 nM (active)
Potency (CP211): 3380 nM (active)
Potency (CP215): 4260 nM (active)
Potency (CP217): 3980 nM (active)
Potency (CP237): 3550 nM (active)
Potency (CP238): 4470 nM (active)
Potency (CP247): 3980 nM (active)
Potency (CP250): 3980 nM (active)
Potency (CP252): 4470 nM (active)
Potency (CP256): 5010 nM (active)

Nc1c(N=Nc2ccc(-c3ccc(N=Nc4cc(S(=O)(=O)O)c5ccccc5c4N)cc3)cc2)cc(S(=O)(=O)O)c2ccccc12
Potency (AA1029): inactive
Potency (AS120): inactive
Potency (ATS189): inactive
Potency (ATS95): inactive
Potency (C2A): inactive
Potency (CP185): inactive
Potency (CP191): inactive
Potency (CP192): inactive
Potency (CP194): inactive
Potency (CP201): inactive
Potency (CP203): inactive
Potency (CP211): inactive
Potency (CP215): inactive
Potency (CP217): inactive
Potency (CP237): inactive
Potency (CP238): inactive
Potency (CP247): inactive
Potency (CP250): inactive
Potency (CP252): inactive
Potency (CP256): inactive
